Inhibition data for 66 molecules are collected here from PubChem BioAssay AID1259343 (VanderVen Lab, College of Veterinary Medicine, Cornell …, 2017).

The whole screen tested about 6,200 compounds, of which about 2,900 (47%) were called active. The set was probably picked from earlier hits. The list shows a part of the results. Values without a mark were called inactive. Cut-off read from the data, not from the text of the source: active = inhibition above about 50%; inactive = the rest.

This experiment can be described thus: Mycobacterium tuberculosis growth inhibition, primary screen (AID 1259343). Conditions: inhibition: at 10 µM, stronger effect = higher value; outcome: 10 uM.
`CC(C)(C)CC(C)(C)NC(=O)c1ccc(C#N)cc1`: the inhibition was -11.6%.

Regarding `Cn1c(Cl)cnc1C1CC(c2cc(Cl)ccc2O)=NN1` (stereo unspecified), the inhibition was 101% (active). Under `Cn1c(=NN=CC(Br)=Cc2ccccc2)sc2ccccc21` stands 88.2% (active). Under `COc1ccc(-c2cc(NC(=O)C3CC3)ccc2OC)cc1` stands 93.7% (active); under `Nc1nc(-c2cc(F)ccc2F)cs1`, 77.2% (active). The figure for `Fc1cc(NCc2ccccc2)nc(NCc2ccccc2)n1` is 13.7%; for `COC(=O)c1sc2c(c1N)CCC(C(C)(C)C)C2` (stereo unspecified) it is 29.1%.

For `CC(=O)NC1CCN(Cc2nc(-c3cccc(Oc4ccccc4)c3)oc2C)C1` (stereo unspecified), the inhibition was 24.9%.

As to `Cc1cccc(N2CCC(=NC(N)=S)N2)c1`, the inhibition was 33.7%. Under `Cc1ccc(C(O)c2ncc(-c3ccc(C(F)(F)F)cc3)[nH]2)cc1F` (stereo unspecified) stands 61.8% (active). The figure for `Cc1ccc(C)c(Nc2nc(-c3ccc([N+](=O)[O-])cc3)cs2)c1` is 15.3%. Regarding `CC(NC(=O)COC(=O)c1ccccc1O)c1cccs1` (stereo unspecified), the inhibition was 88.8% (active). As to `CC(NC(=O)CCl)c1cccc2ccccc12` (stereo unspecified), the inhibition was 86.2% (active). As for `c1cc(NC2CCCCCC2)c2cccnc2c1`, the inhibition is 9.23%. The figure for `Cc1cc(C)n(-c2cccc(CN(C)Cc3nc(-c4ccc5c(c4)OCO5)no3)c2)n1` is 45.7%; for `C=CCNC(=S)Nc1ccc(Cl)cc1Cl` it is 4.42%.

Consider `Cc1ccc2oc(=O)n(CCCOc3ccccc3C)c2c1`, for which the inhibition is 95.8% (active). As to `O=c1[nH]c(=S)[nH]nc1-c1ccc(F)c(F)c1`, the inhibition was 80.3% (active). Under `CCCCNC(=S)N(C)N=Cc1ccc(C)s1` stands -20.6%; under `O=C(CN1CCc2ccccc21)NC(=O)NCc1ccccc1`, 20.7%; under `Cc1cccc(C)c1NC(=O)C[N+](C)(C)C`, 65.2% (active). Under `COc1cc(NC(=O)C(C)Oc2ccc(F)c(F)c2)cc(OC)c1` (stereo unspecified) stands 34.5%; under `O=C(CN1CCc2ccccc2C1)NCC1CCN(c2ccccc2)C1` (stereo unspecified), 91.3% (active); under `O=S(=O)(Nc1nc2ccccc2nc1Nc1ccccc1)c1ccc(Br)s1`, 80.6% (active). Under `Cc1cccc(COc2ccc3c(C4CC4)noc3n2)c1` stands 56% (active); under `CC(=O)/C(=N/Nc1ccc(C)cc1)N1CCOCC1`, 94.7% (active). With `Cc1ccc(NS(=O)(=O)N2CCCCC2)cc1Cl`, the inhibition is 23.6%. The figure for `CC(C)CSc1ncnc2c1cnn2-c1ccccc1` is 59.5% (active); for `CC(C(=O)Nc1ccc(C#N)cc1)N1CC=C(c2ccccc2)CC1` (stereo unspecified) it is 49.1%; for `Cc1nn(C)cc1CN(C)C(=O)c1cccc(Cl)c1` it is 101% (active). In the case of `C=C(C)CSc1nnc2c(n1)[nH]c1ccccc12`, the inhibition was 61.6% (active).

On to `O=S(=O)(Nc1cccc(Br)c1)c1ccc(Cl)s1`, for which the inhibition was 84.1% (active). Consider `Cc1nc2cc(OCc3cc(C(=O)NCc4cc(F)ccc4C)no3)ccc2s1`, for which the inhibition is 22.2%. Under `OC(c1ccc(Cl)c(F)c1)c1ncc(-c2cccc(F)c2)[nH]1` (stereo unspecified) stands 36.1%; under `CC1=CC(=NNc2nc3ccccc3[nH]2)CC(C)(C)C1`, 24.5%; under `O=S(=O)(Nc1ccc(SC(F)F)cc1)c1ccc(F)c(F)c1`, 96.8% (active). The figure for `Fc1ccccc1OCC1CCCN(Cc2nc(CC3CC3)no2)C1` (stereo unspecified) is 19.6%; for `CCOc1ccccc1C(=O)Nc1cc(C)nn1-c1nc(C)cc(=O)[nH]1` it is 101% (active); for `COC(=O)N1CCc2onc(-c3ccc(-c4ccccc4)cc3)c2C1` it is 25.7%. The figure for `Oc1ccc(CCNc2nccc(C3CCCC3)n2)cc1` is 51.5% (active); for `CC(C)Oc1ccc(C(=O)Nc2ccc3c(c2)oc(=O)n3C)cn1` it is 92.7% (active); for `Cn1cc(C(=O)Nc2cccc(C(F)(F)F)c2)c2[nH]c(=O)n(-c3ccc(F)cc3)c(=O)c21` it is 24.6%. For the molecule `CC(C)CCc1nc(Cn2c(C(F)(F)F)ccc(C(N)=O)c2=O)cs1`, the inhibition is 11.8%. Under `c1ccc(-c2cnc(CSc3nnnn3C3CC3)o2)cc1` stands 18.6%.

With `CCC(=O)c1ccc(OCc2cc(-c3ccccc3)on2)cc1`, the inhibition is 92.5% (active).

For the molecule `Cc1cc(=O)[nH]c(-n2nc(C)cc2NC(=O)c2cc(C(F)(F)F)cc(C(F)(F)F)c2)n1`, the inhibition was 98.3% (active). The figure for `COc1ccccc1-c1cc(C(=O)O)nc2cc(-c3ccc(Cl)cc3)nn12` is 43.3%; for `O=C(/C=C/c1ccc(O)cc1)c1ccccc1O` it is 47.6%; for `C=CS(=O)(=O)Oc1ccccc1` it is 78.9% (active). The figure for `Oc1cccc2ccc(C=Cc3cccc(Br)c3)nc12` is 90.5% (active); for `CCCc1cc(=O)[nH]c(-n2nc(C)cc2NC(=O)c2ccc(OC)cc2)n1` it is -40.9%. Under `C=CCn1cnc2c(c1=O)c1nc3ccccc3nc1n2CCC(C)C` stands 12.7%. In the case of `Cc1ccc(O)c(S(=O)(=O)N2CCCc3cc(F)c(F)cc32)c1`, the inhibition is 3.27%. In the case of `Cc1cc(NCCN(C)C)n2nc(C(F)(F)F)c(-c3ccccc3)c2n1`, the inhibition was 45%. On to `O=C(NCC1CCCCN1)c1cc(OCC(F)(F)F)ccc1OCC(F)(F)F` (stereo unspecified), for which the inhibition was 84.3% (active). For the molecule `COc1nc(C)ccc1CNC(=O)C(=O)Nc1cccc(F)c1F`, the inhibition is 8.51%. The figure for `CCCCNC(=S)N1CC2(C)CC1CC(C)(C)C2` (stereo unspecified) is 90.3% (active). Turning to `O=C(CCl)N1CCCc2cc([N+](=O)[O-])ccc21`, the inhibition is 102% (active).

On to `N#Cc1cccc(COC(=O)CC(NC(N)=O)c2cccs2)c1` (stereo unspecified), for which the inhibition was -9.57%. Under `FC(F)(F)c1ccc(Nc2cnn(Cc3ccccc3)c2)nc1` stands 58.1% (active). The figure for `COc1ccccc1OCCCOc1ccc(F)cc1` is 35.7%; for `c1csc(-c2nc(SCC3COc4ccccc4O3)n[nH]2)c1` (stereo unspecified) it is -27.5%. Under `CC1(C)CN(CC(=O)NCC(=O)N2CCCC2)c2cccc(Cl)c21` stands -12.8%; under `O=S(=O)(Nc1cc(Cl)ccc1Cl)c1ccc(Cl)cc1`, 64.6% (active); under `S=c1[nH]nc(-c2cc(-c3cccs3)nc3ccccc23)o1`, “inactive”. For `Cc1ccc(Cn2nc(C)c(C=c3s/c(=C\C(=O)C(C)(C)C)[nH]c3=O)c2C)cc1`, the inhibition is 9.64%.
